Compound activity (PubChem BioAssay)
Pf Dd2 inh: blocks growth of Plasmodium falciparum Dd2 parasites; activity change, % at 10 µM; P. falciparum Dd2 growth, SYBR Green, 72 h; hits give low values; actives 2.3% (n = 94,000); in the data active = activity change below about -80%; inconclusive = no clear call, values can overlap the other calls
C diff HTS: blocks growth of Clostridium difficile; actives 0.25% (n = 86,000); growth activity, negative = inhibition, % at 16 µg/mL (by protocol); AID 1259249; Clostridium difficile clinical isolate growth, OD600, 24 h; hits give low values;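 active = mean growth activity at or below -80% and every replicate also at or below -80%; inconclusive = mean at or below -80% but some replicate above -80%; inactive = mean growth activity above -80%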;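 note: 0% = DMSO wells and -100% = levofloxacin 16 µg/mL wells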
T cruzi growth: inhibitors of T. cruzi proliferation; AID 624255; T. cruzi beta-gal in NIH3T3, GalScreen luminescence, 90 h; inhibition, % at 8.34 µM; actives 5.9% (n = 77,000);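 active = mean inhibition above about 93%, with at least 55% of replicates each passing it, limit read from the data, passing the limit was not always enough; inconclusive = only one of those two conditions holds; inactive = neither condition holds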
* hit, by the source's call; ? = inconclusive; . = no result given; ! = not active in a repeat. Sampled rows, rich in hits. Any-hit rate of the full collection: about 6.8%.

SMILES	Pf Dd2 inh	C diff HTS	T cruzi growth
CS(=O)(=O)N1[C@H](CO)[C@@H](c2ccc(-c3ccccc3F)cc2)[C@@H]1C#N	21.8	4.8	14.9
C[C@H]1CN([C@@H](C)CO)C(=O)Cc2cc(NC(=O)NC3CCCCC3)ccc2O[C@H]1CN(C)C(=O)Nc1ccc2c(c1)OCO2	-12.8	-3.2	47.5
COc1ccc2c3c(n(C)c2c1)[C@@H](CO)N(Cc1ccccc1F)CC31CN(CC2CC2)C1	-7.9	7.4	.
Cc1ccccc1NC(=O)Nc1ccc2c(c1)C(=O)N(C)[C@@H]1CC[C@@H](CC(=O)O)O[C@H]1CO2	15.5	0.8	23.8
C[C@@H]1CCCCO[C@H](CN(C)S(=O)(=O)c2ccc(F)cc2)[C@@H](C)CN([C@@H](C)CO)C(=O)c2cc(NC(=O)C3CCCCC3)ccc2O1	-74.6	0.7	74.6
CC(C)C#Cc1ccc2c(c1)O[C@H](CN(C)C(=O)c1ccccc1)[C@@H](C)CN([C@@H](C)CO)S2(=O)=O	-60.6	28.6	85.5
C[C@@H]1CN([C@@H](C)CO)C(=O)c2c(c3ccccc3n2C)-c2ccccc2CO[C@H]1CN(C)Cc1cccnc1	-27.9	-1.8	91.7
CO[C@@H]1CN(C)C(=O)c2ccc(NC(=O)Nc3ccc(C(F)(F)F)cc3)cc2OC[C@@H](C)NC[C@@H]1C	-83.3*	22.3	.
CN(C)CC#Cc1ccc([C@H]2[C@H]3CN(C(=O)c4ccccc4)CC(=O)N3[C@H]2CO)cc1	2.5	0.0	.
Cc1cccc(S(=O)(=O)N2C[C@@H](O)COC[C@@H]3O[C@@H](CC(=O)N4CCN(C)CC4)CC[C@H]32)c1	-5.6	-4.4	10.7
Cc1noc(C)c1NC(=O)Nc1cccc2c1O[C@H](CN(C)Cc1ccc(C(=O)O)cc1)[C@@H](C)CN([C@@H](C)CO)C2=O	3.6	3.8	-93.5
Cc1noc(C)c1NC(=O)Nc1ccc2c(c1)C(=O)N([C@H](C)CO)C[C@@H](C)[C@H](CN(C)C(=O)Nc1ccc(C(F)(F)F)cc1)OCCCC[C@H](C)O2	-84.1*	2.8	40.3
CN(C)CC(=O)N[C@@H]1CC[C@@H](CCNC(=O)Nc2ccc(C(F)(F)F)cc2)O[C@@H]1CO	8.0	-100.3*	-43.0
O=C(C[C@H]1CC[C@H]2[C@@H](COC[C@H](O)CN2Cc2cccc(Cl)c2)O1)NCC1CCCCC1	.	-11.9	81.4
CC(C)C#Cc1ccc([C@@H]2[C@@H](CO)N3C(=O)CN(C(=O)C4CCCCC4)C[C@H]23)cc1	-21.2	28.4	.
CN(C)c1ccc2c(c1)[C@H]1C[C@H](CC(=O)NCc3ccccc3)O[C@H](CO)[C@H]1O2	-52.8	.	51.3
Cc1ccccc1S(=O)(=O)N(C)C[C@@H]1OCc2ccccc2-c2ccccc2C(=O)N([C@@H](C)CO)C[C@H]1C	-52.2	3.5	87.4
CC(C)CC#Cc1ccc([C@H]2[C@@H](CO)N3C(=O)CN(C(=O)NC4CCCCC4)C[C@H]23)cc1	-39.0	-11.3	.
CC(C)C#Cc1ccc2c(c1)O[C@H](CN(C)Cc1ccncc1)[C@@H](C)CN([C@@H](C)CO)S2(=O)=O	-65.3	7.5	117.1*
C[C@H](O)C#Cc1ccc2c(c1)O[C@@H](CN(C)Cc1ccc(-c3ccccc3)cc1)[C@@H](C)CN([C@H](C)CO)S2(=O)=O	-42.3	5.1	78.3
COc1ccc(-c2ccc3c(c2)O[C@H](CN(C)C)[C@@H](C)CN([C@H](C)CO)S3(=O)=O)cc1	26.0	-5.5	32.0
CCCNC(=O)N1[C@H](CO)[C@@H]2c3ccccc3N(C(=O)CC)C[C@@H]21	20.8	-3.1	25.0
C[C@@H]1CN([C@H](C)CO)C(=O)c2cccc(NC(=O)c3cnccn3)c2O[C@H]1CN(C)C(=O)Nc1cccc2ccccc12	-42.2	-0.3	50.7
C[C@H](CO)N1C[C@H](C)[C@@H](CN(C)S(=O)(=O)c2ccc(Cl)cc2)Oc2ccc(NC(=O)CCCCCC(=O)Nc3ccccc3N)cc2C1=O	-86.5*	-6.5	.
C[C@H](CO)N1C[C@H](C)[C@H](CN(C)Cc2ccncc2)OCCCC[C@H](C)Oc2ccc(NC(=O)Nc3cccc4ccccc34)cc2C1=O	37.4	25.8	89.1
SMILES	Pf Dd2 inh	C diff HTS	T cruzi growth
COc1ccc(CN2C[C@@H](C)[C@H](OC)CN(C)C(=O)c3cc(NC(=O)c4nc5ccccc5s4)ccc3OC[C@H]2C)cc1	-85.7*	.	.
C[C@@H]1CN([C@H](C)CO)C(=O)c2cccc(NS(=O)(=O)c3ccc(Cl)cc3)c2O[C@@H]1CN(C)Cc1ccc(C(=O)Nc2ccccc2N)cc1	-87.4*	1.8	93.2
C[C@@H]1CCCCO[C@@H](CN(C)C(=O)Nc2ccc(C(F)(F)F)cc2)[C@H](C)CN([C@@H](C)CO)C(=O)c2cc(NS(=O)(=O)c3ccc(Cl)cc3)ccc2O1	-0.5	4.1	87.8
C[C@H](CO)N1C[C@H](C)[C@@H](CN(C)C(=O)NC2CCCCC2)OCCCC[C@H](C)Oc2ccc(N(C)C)cc2C1=O	.	-2.5	46.4
COc1ccc2c3c([nH]c2c1)[C@H](CO)N(Cc1ccccc1F)CC31CN(C(=O)C2CCC2)C1	-93.3*	-0.6	.
CO[C@@H]1CN(C)C(=O)c2ccc(NC(=O)c3nc4ccccc4s3)cc2OC[C@@H](C)N(Cc2ccccc2)C[C@H]1C	-95.6*	.	.
C/C=C/c1cnc2c(c1)C(=O)N([C@@H](C)CO)C[C@@H](C)[C@@H](CN(C)Cc1ccc3c(c1)OCO3)O2	-1.1	3.0	.
C[C@H]1CN([C@@H](C)CO)C(=O)c2cccc(N(C)C)c2O[C@H]1CN(C)Cc1ccc(C(F)(F)F)cc1	-11.7	3.0	33.1
N#Cc1ccc(-c2ccc(C3[C@@H]4CN(Cc5ccccc5F)C[C@H]3N4)cc2)cc1 (stereo partly specified)	-88.6*!	43.6	.
COc1ccccc1-c1ccccc1[C@H]1[C@@H](C#N)N(C(=O)C2CC2)[C@H]1CO	6.8	-12.7	.
O=S(=O)(c1ccccc1)N1CCCCN2[C@H](C1)[C@H](c1ccc(-c3ccccc3F)cc1)[C@@H]2CO	7.3	22.4	85.8
CO[C@@H](CN(C)C(=O)c1ccccc1F)[C@H](C)CN([C@@H](C)CO)S(=O)(=O)c1ccc(F)cc1	11.9	.	26.6
O=C(c1ccncc1)N1C[C@H]2[C@@H](c3ccccc31)[C@H](CO)N2C(=O)CN1CCOCC1	-2.9	-0.4	20.9
Cc1ccc(S(=O)(=O)Nc2ccc3c(c2)C(=O)N([C@H](C)CO)C[C@H](C)[C@@H](CN(C)Cc2ccc(C(=O)O)cc2)OCCCC[C@@H](C)O3)cc1	-5.4	.	-64.7
COCCNC(=O)C[C@@H]1C[C@H]2c3cc(NC(=O)Nc4ccc(C(F)(F)F)cc4)ccc3O[C@H]2[C@@H](CO)O1	-24.5	.	39.6
C[C@H](CO)N1C[C@H](C)[C@@H](CN(C)C(=O)Nc2ccc(-c3ccccc3)cc2)OCc2ccccc2-c2ccccc2C1=O	-40.1	82.1	.
C[C@H](CO)N1C[C@H](C)[C@H](CN(C)C(=O)Nc2ccc(C(F)(F)F)cc2)Oc2ccc(NC(=O)Nc3cccc4ccccc34)cc2C1=O	-83.5*	0.6	88.2
C[C@@H]1CN([C@@H](C)CO)S(=O)(=O)c2ccc(C#C[C@@H](C)O)cc2O[C@@H]1CN(C)Cc1ccncc1	-17.2	7.3	56.6
C[C@@H]1CN([C@@H](C)CO)C(=O)c2cccc(NC(=O)CCCCCC(=O)Nc3ccccc3N)c2O[C@H]1CN(C)Cc1ccc2c(c1)OCO2	-88.1*	-5.3	.
C[C@H]1CN([C@@H](C)CO)C(=O)c2ccccc2-c2ccccc2CO[C@@H]1CN(C)Cc1ccc(Cl)c(Cl)c1	-84.8*	67.4	.
